# This is part of a sample that, as a whole, favours compounds with a hit. Of some 79,000 tested, about 15% had one in any assay. Unmarked numbers belong to inactive results. Activity calls are given as the source filed them. No stated cut-off is given here; in the data, active means growth inhibition above about 70%; inactive means the rest.
# Columns and labels:
# [1] = NCI Yeast Anticancer Drug Screen. Data for the rad52 strain (AID 147);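 further: 0% = growth of vehicle-treated control cultures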; conditions: S. cerevisiae rad52 mutant growth inhibition, active compounds read high
# Procedure, shortened: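 Screen used a yeast mutant impaired in DNA repair. After compound exposure, growth was measured. Values reflect inhibition compared with vehicle-treated cells.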
# [2] = NCI Yeast Anticancer Drug Screen. Data for the wt1 strain (AID 149);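 further: 0% = growth of vehicle-treated wt1 cultures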; conditions: S. cerevisiae wt1 strain (SPY 50644) growth inhibition, active compounds read high
# Procedure, shortened: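 Compounds are added to wt1 yeast cultures. Growth is then measured. Inhibition is expressed relative to vehicle-treated controls.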
# [3] = NCI Yeast Anticancer Drug Screen. Data for the rad50EPP+ strain (AID 151);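 further: 0% = growth of vehicle-treated control cultures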; conditions: S. cerevisiae rad50 mutant strain, active compounds read high
# Procedure, shortened: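 Exposing the rad50EPP+ strain to each compound, growth was compared with vehicle-only cultures to give inhibition.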
# [4] = NCI Yeast Anticancer Drug Screen. Data for the mgt1 strain (AID 153); conditions: S. cerevisiae mgt1 mutant growth inhibition, active compounds read high
# Procedure, shortened: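 Genetically defined yeast (mgt1) treated with compound; inhibition of growth expressed against vehicle-treated controls.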
# [5] = NCI Yeast Anticancer Drug Screen. Data for the rad50 strain (AID 155);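 further: 0% = growth of vehicle-only cultures of the same strain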; conditions: S. cerevisiae rad50 strain growth inhibition, active compounds read high
# Procedure, shortened: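 Inhibition values express reduced yeast growth in compound-treated cultures relative to vehicle-treated controls.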
# [6] = NCI Yeast Anticancer Drug Screen. Data for the mec2-1 strain (AID 157); conditions: S. cerevisiae mec2-1 strain, active compounds read high
# Procedure, shortened: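 Readout is yeast growth inhibition, normalised to vehicle-treated controls, in the mec2-1 strain exposed to compound.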
# [7] = NCI Yeast Anticancer Drug Screen. Data for the rad14 strain (AID 159);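 further: 0% = growth of vehicle-treated control cultures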; conditions: S. cerevisiae rad14 strain growth inhibition, active compounds read high
# Procedure, shortened: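 A mutant yeast strain defective in DNA damage repair is treated with compound; inhibition of its growth is scored against untreated, vehicle-exposed cultures.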
# [8] = NCI Yeast Anticancer Drug Screen. Data for the sgs1 mgt1 strain (AID 161);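 further: 0% = growth of cultures given vehicle only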; conditions: S. cerevisiae sgs1 mgt1 strain, active compounds read high
# Procedure, shortened: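 This yeast growth screen uses a strain with defined DNA-repair lesions; compound-treated growth is compared with vehicle-treated growth.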
# [9] = NCI Yeast Anticancer Drug Screen. Data for the CLN2oe strain (AID 163);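 further: 0% = growth of vehicle-only control cultures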; conditions: S. cerevisiae CLN2oe strain, active compounds read high
# Procedure, shortened: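 Values reflect how much compound exposure reduced yeast growth, referenced to vehicle-exposed cells. Assay organism is a strain with a defined genetic change affecting cell-cycle control.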
# [10] = NCI Yeast Anticancer Drug Screen. Data for the cln2 rad14 strain (AID 165);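 further: 0% = growth equal to vehicle treated cultures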; conditions: S. cerevisiae cln2 rad14 strain, active compounds read high
# Procedure, shortened: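 Relative to vehicle controls, growth inhibition of compound-treated cln2 rad14 yeast was recorded.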
# [11] = NCI Yeast Anticancer Drug Screen. Data for the bub3 strain (AID 167); conditions: S. cerevisiae bub3 mutant strain, active compounds read high
# Procedure, shortened: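 Steps: expose the mutant yeast strain to compound; grow alongside vehicle-treated cultures; measure growth; express inhibition against the vehicle cultures.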
# [12] = NCI Yeast Anticancer Drug Screen. Data for the wt2 strain (AID 169);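 further: 0% = growth of vehicle-treated yeast cultures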; conditions: S. cerevisiae wt2 strain growth inhibition, active compounds read high
# Procedure, shortened: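 Values express reduction in yeast growth under compound treatment, referenced to vehicle-treated cells.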
# [13] = NCI Yeast Anticancer Drug Screen. Data for the mlh1 strain (AID 171);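 further: 0% = growth of vehicle-treated control cultures of the same strain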; conditions: S. cerevisiae mlh1 strain growth inhibition, active compounds read high
# Procedure, shortened: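 Steps: expose the defined-mutant yeast strain to compound; expose a parallel culture to vehicle; measure growth; express compound effect as inhibition relative to the vehicle culture.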
# [14] = NCI Yeast Anticancer Drug Screen. Data for the sgs1 strain (AID 173);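 further: 0% = growth of vehicle-only control cultures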; conditions: S. cerevisiae sgs1 mutant, active compounds read high
# Procedure, shortened: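 Treat defined-mutant yeast with compound; measure growth; calculate inhibition relative to vehicle-treated cells.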
# [15] = NCI Yeast Anticancer Drug Screen. Data for the mlh1 rad18 strain (AID 175); conditions: S. cerevisiae mlh1 rad18 strain growth inhibition, active compounds read high
# Procedure, shortened: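 Test agents were incubated with a yeast strain of defined genotype (DNA damage repair defect). Inhibition of growth was derived by comparison with vehicle-exposed cultures.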
# [16] = NCI Yeast Anticancer Drug Screen. Data for the rad18 strain (AID 177); conditions: S. cerevisiae rad18 mutant growth inhibition, active compounds read high
# Procedure, shortened: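 A genetically defined yeast mutant impaired in DNA damage repair was treated with test compounds, then its growth was measured against cultures receiving vehicle alone.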
# [17] = at 5.0 µM (retest, dose inferred, filed as 0.5)
# [18] = at 50.0 µM (retest, dose inferred, filed as 5.0)
structure (smiles),measurement,setting,value
N#CCCC1C(C#N)C2(Cl)CC1(Cl)C(Cl)=C2Cl (stereo unspecified),growth inhibition,[1]; at 1.2 µM,-15%
same,growth inhibition,[1]; at 3.7 µM,-6%
same,growth inhibition,[1]; at 11.0 µM,-2%
same,growth inhibition,[1]; at 33.0 µM,81% (active)
same,growth inhibition,[1]; at 100.0 µM,98% (active)
same,growth inhibition,[2]; at 1.2 µM,-1%
same,growth inhibition,[2]; at 3.7 µM,8%
same,growth inhibition,[2]; at 11.0 µM,1%
same,growth inhibition,[2]; at 33.0 µM,61%
same,growth inhibition,[2]; at 100.0 µM,98% (active)
same,growth inhibition,[3]; at 1.2 µM,-4%
same,growth inhibition,[3]; at 3.7 µM,-20%
same,growth inhibition,[3]; at 11.0 µM,-22%
same,growth inhibition,[3]; at 33.0 µM,4%
same,growth inhibition,[3]; at 100.0 µM,84% (active)
same,growth inhibition,[4]; at 1.2 µM,-38%
same,growth inhibition,[4]; at 3.7 µM,-46%
same,growth inhibition,[4]; at 11.0 µM,-38%
same,growth inhibition,[4]; at 33.0 µM,6%
same,growth inhibition,[4]; at 100.0 µM,98% (active)
same,growth inhibition,[5]; at 1.2 µM,-10%
same,growth inhibition,[5]; at 3.7 µM,7%
same,growth inhibition,[5]; [17],-23%
same,growth inhibition,[5]; at 11.0 µM,1%
same,growth inhibition,[5]; at 33.0 µM,84% (active)
same,growth inhibition,[5]; [18],89% (active)
same,growth inhibition,[5]; at 50.0 µM,89.9% (active)
same,growth inhibition,[5]; at 100.0 µM,97% (active)
same,growth inhibition,[6]; at 1.2 µM,-29%
same,growth inhibition,[6]; at 3.7 µM,-8%
same,growth inhibition,[6]; [17],-16%
same,growth inhibition,[6]; at 11.0 µM,-7%
same,growth inhibition,[6]; at 33.0 µM,45%
same,growth inhibition,[6]; [18],82% (active)
same,growth inhibition,[6]; at 50.0 µM,92% (active)
same,growth inhibition,[6]; at 100.0 µM,98% (active)
same,growth inhibition,[7]; at 1.2 µM,-44%
same,growth inhibition,[7]; at 3.7 µM,-36%
same,growth inhibition,[7]; at 11.0 µM,-20%
same,growth inhibition,[7]; at 33.0 µM,77% (active)
same,growth inhibition,[7]; at 100.0 µM,98% (active)
same,growth inhibition,[8]; [17],-18%
same,growth inhibition,[8]; [18],4%
same,growth inhibition,[8]; at 50.0 µM,91.5% (active)
same,growth inhibition,[9]; at 1.2 µM,-28%
same,growth inhibition,[9]; at 3.7 µM,-9%
same,growth inhibition,[9]; at 11.0 µM,-6%
same,growth inhibition,[9]; at 33.0 µM,38%
same,growth inhibition,[9]; at 100.0 µM,96% (active)
same,growth inhibition,[10]; [17],17%
same,growth inhibition,[10]; [18],75% (active)
same,growth inhibition,[10]; at 50.0 µM,87.8% (active)
same,growth inhibition,[11]; at 1.2 µM,-1%
same,growth inhibition,[11]; at 3.7 µM,-6%
same,growth inhibition,[11]; [17],-8%
same,growth inhibition,[11]; at 11.0 µM,-15%
same,growth inhibition,[11]; at 33.0 µM,58%
same,growth inhibition,[11]; [18],73% (active)
same,growth inhibition,[11]; at 50.0 µM,89.2% (active)
same,growth inhibition,[11]; at 100.0 µM,96% (active)
same,growth inhibition,[12]; at 1.2 µM,5%
same,growth inhibition,[12]; at 3.7 µM,5%
same,growth inhibition,[12]; at 11.0 µM,0%
same,growth inhibition,[12]; at 33.0 µM,31%
same,growth inhibition,[12]; at 100.0 µM,98% (active)
same,growth inhibition,[13]; at 1.2 µM,-42%
same,growth inhibition,[13]; at 3.7 µM,-37%
same,growth inhibition,[13]; at 11.0 µM,-22%
same,growth inhibition,[13]; at 33.0 µM,16%
same,growth inhibition,[13]; at 100.0 µM,97% (active)
same,growth inhibition,[14]; at 1.2 µM,22%
same,growth inhibition,[14]; at 3.7 µM,18%
same,growth inhibition,[14]; at 11.0 µM,20%
same,growth inhibition,[14]; at 33.0 µM,64%
same,growth inhibition,[14]; at 100.0 µM,99% (active)
same,growth inhibition,[15]; [17],-3%
same,growth inhibition,[15]; [18],85% (active)
same,growth inhibition,[15]; at 50.0 µM,86.8% (active)
COc1c2c(c3c(c1CCC(=O)O)OC(C)(C)C=C3)OC(C)(C)C=C2,growth inhibition,[1]; at 1.2 µM,-3%
same,growth inhibition,[1]; at 3.7 µM,1%
same,growth inhibition,[1]; at 11.0 µM,10%
same,growth inhibition,[1]; at 33.0 µM,62%
same,growth inhibition,[1]; at 100.0 µM,98% (active)
same,growth inhibition,[2]; at 1.2 µM,0%
same,growth inhibition,[2]; at 3.7 µM,2%
same,growth inhibition,[2]; at 11.0 µM,13%
same,growth inhibition,[2]; at 33.0 µM,49%
same,growth inhibition,[2]; at 100.0 µM,97% (active)
same,growth inhibition,[3]; at 1.2 µM,-3%
same,growth inhibition,[3]; at 3.7 µM,1%
same,growth inhibition,[3]; at 11.0 µM,5%
same,growth inhibition,[3]; at 33.0 µM,15%
same,growth inhibition,[3]; at 100.0 µM,35%
same,growth inhibition,[4]; at 1.2 µM,-1%
same,growth inhibition,[4]; at 3.7 µM,0%
same,growth inhibition,[4]; at 11.0 µM,15%
same,growth inhibition,[4]; at 33.0 µM,61%
same,growth inhibition,[4]; at 100.0 µM,99% (active)
same,growth inhibition,[5]; at 1.2 µM,-1%
same,growth inhibition,[5]; at 3.7 µM,-3%
same,growth inhibition,[5]; [17],15%
same,growth inhibition,[5]; at 11.0 µM,19%
same,growth inhibition,[5]; at 33.0 µM,54%
same,growth inhibition,[5]; [18],45%
same,growth inhibition,[5]; at 50.0 µM,58.2%
same,growth inhibition,[5]; at 100.0 µM,98% (active)
same,growth inhibition,[6]; at 1.2 µM,-2%
same,growth inhibition,[6]; at 3.7 µM,2%
same,growth inhibition,[6]; [17],-1%
same,growth inhibition,[6]; at 11.0 µM,20%
same,growth inhibition,[6]; at 33.0 µM,59%
same,growth inhibition,[6]; [18],49%
same,growth inhibition,[6]; at 50.0 µM,65.8%
same,growth inhibition,[6]; at 100.0 µM,98% (active)
same,growth inhibition,[7]; at 1.2 µM,0%
same,growth inhibition,[7]; at 3.7 µM,2%
same,growth inhibition,[7]; at 11.0 µM,11%
same,growth inhibition,[7]; at 33.0 µM,53%
same,growth inhibition,[7]; at 100.0 µM,98% (active)
same,growth inhibition,[8]; [17],-3%
same,growth inhibition,[8]; [18],32%
same,growth inhibition,[8]; at 50.0 µM,69.8%
same,growth inhibition,[9]; at 1.2 µM,-1%
same,growth inhibition,[9]; at 3.7 µM,-1%
same,growth inhibition,[9]; at 11.0 µM,27%
same,growth inhibition,[9]; at 33.0 µM,80% (active)
same,growth inhibition,[9]; at 100.0 µM,99% (active)
same,growth inhibition,[10]; [17],43%
same,growth inhibition,[10]; [18],82% (active)
same,growth inhibition,[10]; at 50.0 µM,91.2% (active)
same,growth inhibition,[11]; at 1.2 µM,-7%
same,growth inhibition,[11]; at 3.7 µM,-1%
same,growth inhibition,[11]; [17],-13%
same,growth inhibition,[11]; at 11.0 µM,6%
same,growth inhibition,[11]; at 33.0 µM,58%
same,growth inhibition,[11]; [18],20%
same,growth inhibition,[11]; at 50.0 µM,71.9% (active)
same,growth inhibition,[11]; at 100.0 µM,97% (active)
same,growth inhibition,[12]; at 1.2 µM,-1%
same,growth inhibition,[12]; at 3.7 µM,2%
same,growth inhibition,[12]; at 11.0 µM,17%
same,growth inhibition,[12]; at 33.0 µM,56%
same,growth inhibition,[12]; at 100.0 µM,98% (active)
same,growth inhibition,[13]; at 1.2 µM,2%
same,growth inhibition,[13]; at 3.7 µM,3%
same,growth inhibition,[13]; at 11.0 µM,20%
same,growth inhibition,[13]; at 33.0 µM,39%
same,growth inhibition,[13]; at 100.0 µM,99% (active)
same,growth inhibition,[14]; at 1.2 µM,0%
same,growth inhibition,[14]; at 3.7 µM,4%
same,growth inhibition,[14]; at 11.0 µM,20%
same,growth inhibition,[14]; at 33.0 µM,59%
same,growth inhibition,[14]; at 100.0 µM,98% (active)
same,growth inhibition,[15]; [17],3%
same,growth inhibition,[15]; [18],43%
same,growth inhibition,[15]; at 50.0 µM,76.4% (active)
same,growth inhibition,[16]; at 1.2 µM,3%
same,growth inhibition,[16]; at 3.7 µM,8%
same,growth inhibition,[16]; at 11.0 µM,22%
same,growth inhibition,[16]; at 33.0 µM,51%
same,growth inhibition,[16]; at 100.0 µM,97% (active)

# Reference: PubChem BioAssay (NCI)
